Out of some 39,000 compounds screened, about 220 (0.56%) showed activity. Only a selection was taken, and actives are over-represented in it overall. Unmarked numbers belong to inactive results.
These molecules were tested on Escherichia coli K-12 BW25113 (assay: relative growth (OD600 normalised to plate interquartile mean) (fraction); higher = less growth inhibition, active = 0.2 or less). Settings: 50 µM; LB; incubation time: overnight (16-24 h).
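Further: Wild-type cells incubated without shaking, value is the mean of two biological replicates.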

Compound	relative growth
C[C@H]1CN([C@@H](C)CO)C(=O)c2cc(-c3ccc(C(=O)N(C)C)cc3)cnc2O[C@H]1CN(C)C(=O)c1ccncc1	0.964
O=C(C[C@H]1C[C@H]2c3cc(NS(=O)(=O)c4ccc(F)cc4)ccc3O[C@H]2[C@H](CO)O1)NC1CCCC1	0.974
C[C@H](CO)N1C[C@H](C)[C@@H](CN(C)C(=O)c2cnccn2)Oc2cc(Br)ccc2S1(=O)=O	0.986
CS(=O)(=O)c1ccc(C(O)C(CO)NC(=O)C(Cl)Cl)cc1 (stereo not drawn)	0.375
C[C@H](CO)N1C[C@H](C)[C@H](CN(C)Cc2ccc(C(=O)O)cc2)Oc2ccc(NC(=O)CCCN(C)C)cc2C1=O	1.01
CC1=C(C(=O)O)N2C(=O)C(NC(=O)C(N)c3ccc(O)cc3)C2SC1 (stereo not drawn)	0.986
O=C(Cn1cnnn1)NC1C(=O)N2C(C(=O)O)=C(CSc3nncs3)CSC12 (stereo not drawn)	0.0457 (active)
Cc1nnc(SCC2=C(C(=O)O)N3C(=O)[C@@H](NC(=O)Cn4cnnn4)[C@H]3SC2)s1	0.0386 (active)
O=c1[nH]cc(F)c(=O)[nH]1	0.196 (active)
CCc1cn([C@H]2C[C@@H](O)[C@@H](CO)O2)c(=O)[nH]c1=O	0.827
Cc1cc(O)c(C=O)c(O)c1C(=O)O	1.07
C[C@@H]1CN([C@H](C)CO)C(=O)c2cc(NC(=O)NC3CCCCC3)ccc2O[C@@H](C)CCCCO[C@@H]1CN(C)Cc1ccncc1	0.996
Cc1noc(C)c1S(=O)(=O)Nc1ccc2c(c1)CC(=O)N([C@H](C)CO)C[C@@H](C)[C@H](CN(C)C(=O)NC(C)C)O2	1.03
C[C@@H]1CN([C@H](C)CO)S(=O)(=O)c2ccc(Br)cc2O[C@@H]1CN(C)C(=O)NC1CCCC1	0.989
CCOC(=O)/C(=N/O)c1csc(N)n1	0.997
CON=C(C(=O)NC1C(=O)N2C(C(=O)OC(C)OC(C)=O)=C(COC(N)=O)CSC12)c1ccco1 (stereo not drawn)	0.881
C[C@H](CO)N1C[C@H](C)[C@@H](CN(C)CC2CCCCC2)Oc2ccc(NC(=O)CCN3CCOCC3)cc2C1=O	0.981
Cc1noc(C)c1NC(=O)Nc1cccc2c1O[C@@H](CN(C)Cc1ccc(-c3ccccc3)cc1)[C@H](C)CN([C@@H](C)CO)C2=O	1.01
CC1(C)S[C@H]2[C@@H](NC(=O)[C@@H](NC(=O)N3CCN(S(C)(=O)=O)C3=O)c3ccccc3)C(=O)N2[C@@H]1C(=O)O	0.237
C[C@@H]1CCCCO[C@H](CN(C)C(=O)Nc2ccccc2)[C@H](C)CN([C@@H](C)CO)C(=O)c2cc(NC(=O)c3ccccc3)ccc2O1	0.982
CN(C)c1cc(NC(=O)CNC(C)(C)C)c(O)c2c1C[C@H]1C[C@H]3[C@H](N(C)C)C(=O)[C@@H](C(N)=O)C(=O)[C@@]3(O)C(=O)[C@H]1C2=O	1.01
C[C@@H]1CCCCO[C@@H](CN(C)CC2CCCCC2)[C@@H](C)CN([C@H](C)CO)C(=O)c2cc(NS(=O)(=O)c3ccccc3)ccc2O1	0.975

Compound	relative growth
COc1ccc(S(=O)(=O)N(C)C[C@H]2Oc3cc(C#CC4CCCC4)ccc3S(=O)(=O)N([C@@H](C)CO)C[C@H]2C)cc1	1.04
CO[C@H]1CN(C)C(=O)c2cc(NC(C)=O)ccc2OC[C@@H](C)N(S(=O)(=O)c2cn(C)cn2)C[C@@H]1C	1.01
Cc1ccc(S(=O)(=O)N(C)C[C@H]2Oc3c(NC(=O)c4cnccn4)cccc3C(=O)N([C@H](C)CO)C[C@@H]2C)cc1	0.975
CN(C)c1ccc(O)c2c1C[C@H]1C[C@H]3[C@H](N(C)C)C(=O)C(C(N)=O)=C(O)[C@@]3(O)C(=O)[C@H]1C2=O	0.184 (active)
C[C@@H]1CN([C@@H](C)CO)C(=O)c2cc(NC(=O)C3CCCCC3)ccc2O[C@@H]1CN(C)C(=O)Nc1cccc2ccccc12	1.01
COc1cccc(S(=O)(=O)Nc2ccc3c(c2)OC[C@H](C)N(C(=O)Cc2cccnc2)C[C@H](C)[C@H](OC)CN(C)C3=O)c1	0.963
CCN1CCN(C(=O)NC(C(=O)NC2C(=O)N3C(C(=O)O)=C(CSc4nnnn4C)CSC23)c2ccc(O)cc2)C(=O)C1=O (stereo not drawn)	0.046 (active)
C[C@H](O)CC1=C[C@H](O)[C@@H](C)OC1=O	1.01
CNC1C(O)C(NC)C2OC3(O)C(=O)CC(C)OC3OC2C1O.Cl.Cl (stereo not drawn)	0.048 (active)
CCC(C)C1NC(=O)C(CCNCS(=O)(=O)[O-])NC(=O)C(NC(=O)C(CCNCS(=O)(=O)[O-])NC(=O)C(NC(=O)C(CCNCS(=O)(=O)[O-])NC(=O)CCCCC(C)C)C(C)O)CCNC(=O)C(C(C)O)NC(=O)C(CCNCS(=O)(=O)[O-])NC(=O)C(CCNCS(=O)(=O)[O-])NC(=O)C(C(C)CC)NC1=O.[Na+].[Na+].[Na+].[Na+].[Na+] (stereo not drawn)	0.0529 (active)
Cc1cc(O)c(C(=O)NC(C(=O)NC2C(=O)N3C(C(=O)O)=C(CSc4nnnn4C)CSC23)c2ccc(O)cc2)cn1 (stereo not drawn)	0.0416 (active)
C[C@@H]1CCCCO[C@@H](CN(C)C(=O)CCC(F)(F)F)[C@H](C)CN([C@H](C)CO)C(=O)c2cc(NS(=O)(=O)c3ccccc3)ccc2O1	0.994
O=C(O)c1cn(C2CC2)c2cc(N3CCC(O)(COc4ccc(N5C[C@H](CO)OC5=O)cc4F)CC3)c(F)cc2c1=O	0.111 (active)
CC(C)NC(=O)Nc1ccc2c(c1)C(=O)N([C@H](C)CO)C[C@H](C)[C@@H](CN(C)CC1CCCCC1)OCCCC[C@@H](C)O2	0.975
CO[C@@H]1CN(C)C(=O)c2cc(NC(=O)c3ccc(F)cc3)ccc2OC[C@@H](C)N(C(=O)CN(C)C)C[C@H]1C	0.988
CCn1cc(C(=O)O)c(=O)c2cc(F)c(N3CCN(C(=S)Nc4cc(C(F)(F)F)ccc4Cl)CC3)cc21	0.0858 (active)
Cc1noc(C)c1S(=O)(=O)Nc1ccc2c(c1)C(=O)N([C@@H](C)CO)C[C@H](C)[C@@H](CN(C)Cc1ccccc1)O2	0.968
O=C(NCCCN1CCOCC1)[C@H]1N[C@H]2c3ccc(C4=CCCCC4)c(=O)n3C[C@H]2[C@@H]1CO	0.98
COc1ccc(NC(=O)Nc2ccc3c(c2)CC(=O)N([C@H](C)CO)C[C@@H](C)[C@@H](CN(C)S(=O)(=O)c2c(C)noc2C)O3)cc1	0.969
CC(C)(C)c1cc2[nH]c(N)nc(=N)n2n1	1.01
CCC(=O)Nc1ccc2ccccc2c1	0.842

— the supplement of paper PMC9446081
